Test results from PubChem BioAssay (NCI).
The panel holds about 83,000 compounds, 20% with a hit somewhere; the sample as a whole holds those more often.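 Testing used 96-well plates and a 48-hour single-concentration exposure. Example: -40 means 40% of the starting cells died.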 Unmarked numbers belong to inactive results. The source made the active and inactive calls. How the source made its calls: active means growth percent below 10; inactive means the rest.

What was measured:
Assay in all cases: NCI-60 one-dose screen, 48 h (100 = growth as untreated, 0 = no growth, -100 = all killed)
Settings in all cases: 10 µM
HCT-15 colon = test system: HCT-15 colon
HT29 colon = test system: HT29 colon
SNB-75 CNS = test system: SNB-75 CNS
SNB-19 CNS = test system: SNB-19 CNS
U251 CNS = test system: U251 CNS
PC-3 prostate = test system: PC-3 prostate
SK-MEL-5 melanoma = test system: SK-MEL-5 melanoma
UACC-62 melanoma = test system: UACC-62 melanoma
LOX IMVI melanoma = test system: LOX IMVI melanoma
SK-MEL-28 melanoma = test system: SK-MEL-28 melanoma
SK-MEL-2 melanoma = test system: SK-MEL-2 melanoma
EKVX NSCLC = test system: EKVX NSCLC
SN12C renal = test system: SN12C renal
UO-31 renal = test system: UO-31 renal
ACHN renal = test system: ACHN renal
CAKI-1 renal = test system: CAKI-1 renal
A498 renal = test system: A498 renal
CCRF-CEM leukemia = test system: CCRF-CEM leukemia
MOLT-4 leukemia = test system: MOLT-4 leukemia
TK-10 renal = test system: TK-10 renal

| Compound | growth (HCT-15 colon) | growth (HT29 colon) | growth (SNB-75 CNS) | growth (SNB-19 CNS) | growth (U251 CNS) | growth (PC-3 prostate) | growth (SK-MEL-5 melanoma) | growth (UACC-62 melanoma) | growth (LOX IMVI melanoma) | growth (SK-MEL-28 melanoma) | growth (SK-MEL-2 melanoma) | growth (EKVX NSCLC) | growth (SN12C renal) | growth (UO-31 renal) | growth (ACHN renal) | growth (CAKI-1 renal) | growth (A498 renal) | growth (CCRF-CEM leukemia) | growth (MOLT-4 leukemia) | growth (TK-10 renal) |
| --- | --- | --- | --- | --- | --- | --- | --- | --- | --- | --- | --- | --- | --- | --- | --- | --- | --- | --- | --- | --- |
| CCCn1c(=O)c2[nH]c(-c3ccc(OCc4nc5ccc(F)cc5[nH]4)cc3)nc2n(CCC)c1=O | 28.7% | 26.7% | -23.5% (active) | 50.4% | 0.191% (active) | 36.3% | -22.5% (active) | 3.86% (active) | -29.3% (active) | 38% | 28.6% | 34.4% | -20.1% (active) | -78.7% (active) | -56.6% (active) | 6.55% (active) | -85.8% (active) | 44% | 24.7% |  |
| O=c1[nH]c2ccccc2cc1CSc1ccc(Nc2nccc(-c3ccc(C(F)(F)F)cc3)n2)cc1 | 29.7% | 28.8% | 19.1% | 33.1% | -26.4% (active) | 43.8% | 89.2% | 81.9% | 15.5% | 78.7% | 85.4% | 7.65% (active) | -19.7% (active) | 5.37% (active) | -29.1% (active) | 12.7% | -50.2% (active) |  | 55.6% | -6.8% (active) |
| CC(C)NC(=O)c1cc(-c2ccc(NC(=O)Nc3ccc(N4CCN(C)CC4)c(C(F)(F)F)c3)cc2)nc2cccnc12 | -89.6% (active) | -86.6% (active) | -96.2% (active) | -93.2% (active) | -86.2% (active) | -72.9% (active) | -100% (active) | -97.1% (active) | -99.2% (active) | -99.3% (active) | -81.9% (active) | -92.4% (active) | -92.9% (active) | -97.4% (active) | -100% (active) | -93.6% (active) | -97.7% (active) | -43.6% (active) |  |  |
| O=C(Cc1ccc2c(c1)CN(C1CCC(=O)NC1=O)C2=O)NCc1cccc2ccccc12 (stereo unspecified) | -30.1% (active) | 3.65% (active) | -33.1% (active) | -11.9% (active) | 17.2% | 6.97% (active) | -93.8% (active) | 4.05% (active) | -48.3% (active) | -10.6% (active) | -45.7% (active) | 1.9% (active) | -7.92% (active) | -33.8% (active) | -19% (active) | 7.68% (active) | -13.2% (active) | 9.65% (active) | -15.2% (active) |  |
| C=C(C)[C@@H]1CC[C@]2(COP(=O)(OCC)OCC)CC[C@]3(C)[C@H](CC[C@@H]4[C@@](C)(CCCN)[C@H](C(=C)C)CC[C@]43C)[C@@H]12 | 9.75% (active) | 5.73% (active) | 34.4% | 40.4% | 21% | 13.1% | -47.6% (active) | 35.3% | 1.01% (active) | 31.7% | 27.2% | 21.6% | 14.7% | 16.7% | 22.3% | 19.5% |  | 2.27% (active) |  | 57.4% |
| CN1CCN(c2ccc(C(=O)/C=C/c3cc(Br)ccc3F)cc2)CC1 | -22.6% (active) | -13.2% (active) | 40.1% | 56.5% | 23.8% | 37.1% | 18.6% | 64% | -91.8% (active) | 90.8% | 107% | 55.7% | 38.2% | 44.2% | 63.7% | 50% | 107% | -11.4% (active) | 24% |  |
| O=C(NCCCCCCCCCC[P+](c1ccccc1)(c1ccccc1)c1ccccc1)c1ccc(-n2nc(-c3ccccc3O)nc2-c2ccccc2O)cc1 | -90.4% (active) | -72.9% (active) | -27.1% (active) | -93.9% (active) | -50% (active) | -48.3% (active) | -100% (active) | -88.9% (active) | -96.9% (active) | -93.8% (active) | -79.6% (active) | -90% (active) | -76.4% (active) | -84.3% (active) | -98.6% (active) | -68.5% (active) | -75.1% (active) |  | -10.4% (active) | -91.1% (active) |
